In PubChem BioAssay (Tox21):
Results filed as inconclusive are left out. The source made the active and inactive calls. Unless noted, calls come from the whole dose curve; as a rule, active = well fitted curve in the direction sought with a large enough effect in the repeat runs; inconclusive = weak or mixed curves; inactive = no such curve, though single readings can be large; an effect the other way counts as inactive or inconclusive.

Columns and labels:
[1] = qHTS assay for small molecule agonists of the p53 signaling pathway (AID 651631; calls by dose curve; note: nearly all actives have a fitted effect of over 15% in size; note: potency is the fitted concentration of half-maximal effect)
Method in brief: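 Fluorescence intensity from cleaved LiveBLAzer B/G substrate (2 h, room temperature) served as the signal. Beforehand, HCT-116 reporter cells bearing p53 response elements were treated 16 h at 37 °C with DMSO-dissolved compounds.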

[2] = qHTS assay for small molecules that induce genotoxicity in human embryonic kidney cells expressing luciferase-tagged ATAD5 (AID 651632); note: nearly all actives have a fitted effect of over 15% in size; note: potency is the fitted concentration of half-maximal effect
Method in brief: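 ATAD5-luc HEK293T, 2,000 cells/well; cpd or DMSO pin-transferred; 16 hr, 37C/5% CO2; Amplite 30 min RT; luminescence.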

[3] = qHTS assay for small molecule agonists of the p53 signaling pathway - cell viability (AID 651633; calls by dose curve; note: nearly all actives have a fitted effect of over 30% in size; note: potency is the fitted concentration of half-maximal effect)
Method in brief: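 p53RE-bla cells, seeded at 4,000 per well and rested 5 h at 37 C/5% CO2, received compounds in DMSO for 16 h at 37 C. CellTiter-Glo was then added, and luminescence was read after 30 min at room temperature to gauge cytotoxicity.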

[4] = qHTS assay for small molecules that induce genotoxicity in human embryonic kidney cells expressing luciferase-tagged ATAD5 - cell viability (AID 651634; calls by dose curve; note: nearly all actives have a fitted effect of over 25% in size; note: potency is the fitted concentration of half-maximal effect)
Method in brief: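 Fluorescence from CellTiter-Fluor, reporting protease activity within live cells, served as the viability read-out. HEK293T cells carrying luciferase-tagged ATAD5 had been treated with compound for 15.5 hr at 37C.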

[5] = qHTS assay for small molecule disruptors of the mitochondrial membrane potential (AID 720635); note: potency is the fitted concentration of half-maximal effect
Method in brief: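 HepG2 cells (2,000/well) attached overnight at 37C, then took compound for 1 hr at 37C, 5% CO2. Mito-MPS dye was added for 30 min; fluorescence was read at 490/535 nm (monomers) and 540/590 nm (aggregates).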

[6] = qHTS assay to test for compound auto fluorescence at 590 nm (red) in HepG2 cells (AID 720674)
Method in brief: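 Rose Bengal sodium served as the red fluorophore standard. HepG2 monolayers (overnight attachment, MEM with 10% FBS) were exposed to test compounds for 1 hr at 37 C and read at Ex 540/Em 590 nm.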

[7] = qHTS assay to test for compound auto fluorescence at 535 nm (green) in HepG2 cells (AID 720675)
[8] = qHTS assay to test for compound auto fluorescence at 460 nm (blue) in HEK293 cells (AID 720678); note: potency is the fitted concentration of half-maximal effect
Method in brief: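 Blue read-out at excitation 405 nm and emission 460 nm follows overnight compound exposure of HEK293 cells at 37C in 5% CO2. Activity is given as auto fluorescence equivalency to triamterene.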

[9] = qHTS assay to test for compound auto fluorescence at 590 nm (red) in HEK293 cells (AID 720679)
Method in brief: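 Red channel, Ex/Em 540/590nm; signal expressed as equivalency to Rose Bengal sodium. HEK293, 2,000 cells/well, 10% dialyzed FBS; 23 nL compound pinned after 4-5 hr attachment; overnight 37C/5% CO2 before reading.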

[10] = qHTS assay to test for compound auto fluorescence at 535 nm (green) in HEK293 cells (AID 720680)
[11] = qHTS assay to test for compound auto fluorescence at 460 nm (blue) in HEK293 cell free culture (AID 720681); note: potency is the fitted concentration of half-maximal effect
Method in brief: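 Test compounds were pinned into cell-free culture medium (DMEM with 10% FBS) and fluorescence was read directly at Ex/Em 405/460 nm. Signals were expressed as fluorescence equivalents of triamterene, with DMSO vehicle as control.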

[12] = qHTS assay to test for compound auto fluorescence at 535 nm (green) in HEK293 cell free culture (AID 720682)
Method in brief: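 Intrinsic compound fluorescence is measured in culture medium containing 10% FBS, with excitation at 485 nm and detection at 535 nm, referenced to fluorescein.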

[13] = qHTS assay to test for compound auto fluorescence at 590 nm (red) in HEK293 cell free culture (AID 720683)
Method in brief: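 Tox21 10K library compounds were pinned into cell-free DMEM with 10% FBS and fluorescence was read at excitation 540 nm. Activity is expressed as Rose Bengal sodium equivalency.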

[14] = qHTS assay to test for compound auto fluorescence at 590 nm (red) in HepG2 cell free culture (AID 720684)
Method in brief: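 Measured in medium alone (MEM containing 10% FBS) following pintool addition of compound; emission at 590 nm with 540 nm excitation, referenced to Rose Bengal sodium.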

[15] = qHTS assay to test for compound auto fluorescence at 460 nm (blue) in HepG2 cell free culture (AID 720685); note: potency is the fitted concentration of half-maximal effect
Method in brief: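 Compound (23 nL) or DMSO pinned into cell-free MEM with 10% FBS; blue fluorescence read at 405/460 nm excitation/emission, expressed as auto-fluorescence equivalency to triamterene.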

[16] = qHTS assay to test for compound auto fluorescence at 535 nm (green) in HepG2 cell free culture (AID 720686)
[17] = qHTS assay to test for compound auto fluorescence at 460 nm (blue) in HepG2 cells (AID 720687); note: potency is the fitted concentration of half-maximal effect
Method in brief: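 Cells (2,000/well in MEM with 10% FBS) attached overnight at 37 C, then were exposed to compound or DMSO for 1 hr at 37 C, 5% CO2. Fluorescence read at Ex/Em 405/460 nm, expressed as triamterene-equivalent signal.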

[18] = qHTS assay for small molecule disruptors of the mitochondrial membrane potential - cell viability (AID 720634; calls by dose curve;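 note: human HepG2 liver cancer cells; nearly all actives have a fitted effect of over 20% in size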)
Method in brief: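 Cells: HepG2, 2,000/well, attached overnight. Compound 1 hr, 37 C/5% CO2. +m-MPI dye, +CellTiter-Glo 30 min RT. Readout: luminescence (ATP).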

[19] = molecular target: Glucocorticoid receptor (Homo sapiens) (UniProt P04150); test: qHTS assay to identify small molecule agonists of the glucocorticoid receptor (GR) signaling pathway (AID 720691; active = well fitted activation curve with a large enough effect in the signal ratio in the repeat runs, not every such curve was filed as active; the % refers to the signal ratio); details: GR-bla HeLa, beta-lactamase reporter ratio, 18 h; activation: at 62.4 µM (top of the series)
Sequence of Glucocorticoid receptor (Homo sapiens) (P04150 whole entry, looked up): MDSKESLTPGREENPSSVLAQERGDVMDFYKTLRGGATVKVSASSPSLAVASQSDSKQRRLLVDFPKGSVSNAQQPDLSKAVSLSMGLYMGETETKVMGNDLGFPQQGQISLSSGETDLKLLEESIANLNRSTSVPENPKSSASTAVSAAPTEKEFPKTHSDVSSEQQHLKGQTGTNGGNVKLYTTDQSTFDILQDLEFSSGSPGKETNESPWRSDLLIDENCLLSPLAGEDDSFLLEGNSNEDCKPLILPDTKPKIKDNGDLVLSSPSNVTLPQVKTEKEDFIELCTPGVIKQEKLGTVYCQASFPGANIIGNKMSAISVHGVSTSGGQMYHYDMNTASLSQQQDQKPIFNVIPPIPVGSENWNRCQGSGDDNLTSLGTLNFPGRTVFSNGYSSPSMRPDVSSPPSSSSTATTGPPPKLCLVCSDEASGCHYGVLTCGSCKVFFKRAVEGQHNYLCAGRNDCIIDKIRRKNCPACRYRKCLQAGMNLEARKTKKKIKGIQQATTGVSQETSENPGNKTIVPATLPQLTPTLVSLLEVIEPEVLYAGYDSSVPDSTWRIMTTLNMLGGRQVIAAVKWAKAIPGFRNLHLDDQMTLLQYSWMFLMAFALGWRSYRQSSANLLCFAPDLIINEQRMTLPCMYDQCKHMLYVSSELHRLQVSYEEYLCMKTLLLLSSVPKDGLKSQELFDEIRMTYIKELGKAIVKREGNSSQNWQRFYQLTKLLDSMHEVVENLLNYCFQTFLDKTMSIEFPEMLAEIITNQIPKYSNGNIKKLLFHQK
Method in brief: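 Fluorescence intensity from LiveBLAzer B/G FRET substrate (2 h, room temperature) reports beta-lactamase expression driven by the glucocorticoid response element in GR-bla HeLa cells after 18 h compound exposure at 37 C.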

[20] = molecular target: Glucocorticoid receptor (Homo sapiens) (UniProt P04150); test: qHTS assay to identify small molecule antagonists of the glucocorticoid receptor (GR) signaling pathway (AID 720692; active = well fitted inhibition curve with a large enough effect in the signal ratio in the repeat runs, not every such curve was filed as active; the % refers to the signal ratio)
Method in brief: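 HeLa GR-bla cells; cmpd + dex 5 nM final, 18 h 37 C; LiveBLAzer B/G FRET substrate 2 h RT; fluorescence intensity read. Antagonist mode, qHTS.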
% is set by controls: 0 for no effect and ±100 for the full control effect; tags give direction and shape of the fitted curve or compound fluorescence and quenching.

C=C(C)C(=O)OCC(O)COc1ccc(C(C)(C)c2ccc(OCC(O)COC(=O)C(=C)C)cc2)cc1 (stereo not drawn)
active: Potency [1] 68.6 µM | Potency [3] 54.5 µM | Potency [4] 21.7 µM | Potency [5] 5.45 µM
inactive: Potency [2] | Potency [6] | Potency [7] | Potency [8] | Potency [9] | outcome [10] | Potency [11] | outcome [12] | Potency [13] | Potency [14] | Potency [15] | Potency [16] | Potency [17]

N/C(=N\N=C\c1ccc(Cl)cc1)N/N=C/c1ccc(Cl)cc1
active: Potency [1] 26.6 µM | Potency [3] 26.6 µM
inactive: Potency [2] | Potency [4] | Potency [18] | Potency [6] | Potency [7] | Potency [8] | Potency [9] | outcome [10] | Potency [11] | outcome [12] | Potency [13] | Potency [14] | Potency [15] | Potency [16] | Potency [17] | Potency [19] | Potency [20]

N=C1N=C(N)c2cc3ccccc3cc21
active: Potency [1] 9.69 µM | Potency [2] 19.3 µM | Potency [3] 12.2 µM | Potency [5] 3.06 µM | Potency [8] 35.5 µM [fluorescent] | Potency [11] 31.6 µM | Potency [15] 28.2 µM [fluorescent] | Potency [17] 38.7 µM [fluorescent]
inactive: Potency [4] | Potency [18] | Potency [6] | Potency [7] | Potency [9] | outcome [10] | outcome [12] | Potency [13] | Potency [14] | Potency [16]

CC(=O)SC[C@@H](Cc1ccccc1)C(=O)NCC(=O)OCc1ccccc1
inactive: Potency [1] | Potency [2] | Potency [3] | Potency [4] | Potency [18] | Potency [5] | fluorescence, relative to Rose Bengal [6] 0.374% [at 18.6 µM] | fluorescence, % of fluorescein control [7] 0.0221% [at 18.6 µM] | fluorescence, % of triamterene [8] -0.317% [at 18.6 µM] | fluorescence, % of fluorescent control [9] -1.15% [at 18.6 µM] | fluorescence, % of fluorescein [10] -0.0812% [at 18.6 µM] | fluorescence, % of fluorescent control [11] 0.0019% [at 18.6 µM] | fluorescence, % of fluorescent control [13] 0.587% [at 18.6 µM] | fluorescence, % of Rose Bengal [14] -0.444% [at 18.6 µM] | fluorescence, % of fluorescent control [15] -0.074% [at 18.6 µM] | fluorescence, % of fluorescein control [16] -0.0189% [at 18.6 µM] | fluorescence, % of fluorescent control [17] 0.351% [at 18.6 µM] | Potency [19] | Potency [20]

CO[Si](CCCNc1ccccc1)(OC)OC
inactive: Potency [1] | Potency [2] | Potency [3] | Potency [4] | Potency [18] | Potency [5] | Potency [6] | Potency [7] | Potency [8] | outcome [10] | Potency [11] | outcome [12] | Potency [13] | Potency [14] | Potency [15] | Potency [16] | Potency [17] | Potency [19] | Potency [20]

C[C@@H]1C[C@H]2[C@@H]3CCC4=CC(=O)C=C[C@]4(C)[C@@]3(Cl)[C@@H](O)C[C@]2(C)[C@@]1(OC(=O)c1ccco1)C(=O)CCl
inactive: Potency [1] | Potency [2] | Potency [3] | Potency [4] | Potency [18] | fluorescence, relative to Rose Bengal [6] -0.134% [at 18.6 µM] | fluorescence, % of fluorescein control [7] 0.0009% [at 18.6 µM] | fluorescence, % of triamterene [8] 0.0948% [at 18.6 µM] | fluorescence, % of fluorescent control [9] 0.225% [at 18.6 µM] | fluorescence, % of fluorescein [10] -0.0241% [at 18.6 µM] | fluorescence, % of fluorescent control [11] 0.0036% [at 18.6 µM] | fluorescence, % of fluorescent control [13] 0.0049% [at 18.6 µM] | fluorescence, % of Rose Bengal [14] -0.333% [at 18.6 µM] | fluorescence, % of fluorescent control [15] -0.0123% [at 18.6 µM] | fluorescence, % of fluorescein control [16] -0.0158% [at 18.6 µM]
active: Potency [5] 11.4 µM
